For test [1], the target named is Paired box protein Pax-6 (Homo sapiens) (UniProt P26367). As to the kind of experiment: ATG_Pax6_CIS: Attagene CIS-FACTORIAL HepG2 Assay for human Paired Box 6 (PAX6) (AID 2282956). The note with it: HepG2 CIS-FACTORIAL PAX6 reporter transcription, RNA readout; actives raise or lower the signal. The method in brief: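 Fluorescent RT-PCR products separated by capillary electrophoresis report PAX6-linked promoter mRNA in HepG2 cells 24 h post-dose. Curves fitted bidirectionally, DMSO as negative control.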

Test [2] is described as follows: ATG_PXRE_CIS: Attagene CIS-FACTORIAL HepG2 Assay for human Pregnane X Receptor Element (PXRE) (AID 2282957). The note with it: HepG2 Attagene CIS-FACTORIAL PXRE reporter, mRNA; actives raise or lower the signal. The method in brief:
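Reporter transcripts under endogenous PXR-responsive cis-regulation quantified from total RNA of transfected HepG2 cells 24 h post-dosing, via RT-PCR with fluorescent primer extension and capillary electrophoresis. Gain or loss of signal fitted against DMSO baseline.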

Test [3] is described as follows: ATG_RORE_CIS: Attagene CIS-FACTORIAL HepG2 Assay for human RAR-related Orphan Receptor Element (RORE) (AID 2282959). The conditions noted are these: HepG2 Attagene cis-factorial RORE reporter, mRNA; actives raise or lower the signal. The method in brief: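 HepG2 cells transiently transfected with multiple cis-element reporter transcription units, exposed to chemical for 24 h. Reporter mRNA quantified by RT-PCR, 6-FAM primer-extension labeling, HpaI digestion and capillary electrophoresis; bidirectional fit versus DMSO baseline.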

The nature of test [4]: ATG_Sox_CIS: Attagene CIS-FACTORIAL HepG2 Assay for human SRY-box transcription factor (SOX) (AID 2282960). The conditions noted are these: HepG2 Attagene cis-factorial SOX reporter, mRNA; actives raise or lower the signal. The method in brief: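 HepG2 cells transiently transfected with cis-element-driven multiple reporter transcription units, dosed 24 h; reporter mRNA measured by RT-PCR, FAM labelling, HpaI digestion and capillary electrophoresis. Bidirectional fit versus DMSO baseline.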

Test [5] in a line: ATG_SREBP_CIS: Attagene CIS-FACTORIAL HepG2 Assay for human Sterol Regulatory Element Binding (SREBP) (AID 2282962). The note with it: HepG2 Attagene cis-factorial SREBP reporter, mRNA; actives raise or lower the signal. Put shortly: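 Endogenous factor activity is measured in HepG2 through multiplexed reporter units under cis-element control. Following a 24 h incubation, reporter transcripts are reverse-transcribed, PCR-amplified and sized by capillary electrophoresis; activity is fitted in both directions relative to DMSO.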

In test [6] the target is Signal transducer and activator of transcription 3 (Homo sapiens) (UniProt P40763). The experiment in a line: ATG_STAT3_CIS: Attagene CIS-FACTORIAL HepG2 Assay for human Signal Transducer and Activator of Transcription 3 (STAT3) (AID 2282963). The conditions noted are these: HepG2, Attagene cis-factorial STAT3 reporter transcription; actives raise or lower the signal. Put shortly: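 Uses human liver HepG2 transiently carrying cis-regulated reporter transcription units. Following 24 h dosing, reporter mRNA induction was detected by RT-PCR and capillary electrophoresis, analysed bidirectionally versus DMSO.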

Test [7] in a line: ATG_TA_CIS: Attagene CIS-FACTORIAL HepG2 Assay for human TA Basal Promoter (AID 2282964). The note with it: HepG2 Attagene CIS-factorial TA basal promoter reporter; actives raise or lower the signal. The method in brief: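 Cis-factorial format in HepG2: reporters report endogenous factors, not chimeric Gal4 fusions. After 24 h treatment, reporter transcripts were measured by RT-PCR-capillary electrophoresis fluorescence, analysed bidirectionally versus DMSO.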

Test [8] is described as follows: ATG_TCF_b_cat_CIS: Attagene CIS-FACTORIAL HepG2 Assay for human T-Cell-Factor with beta-catenin (TCF/b-cat) (AID 2282965). The conditions noted are these: HepG2 TCF/beta-catenin cis-reporter transcription, actives raise or lower the signal. Put shortly: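 Using capillary electrophoresis as the read-out, labelled reporter cDNA fragments from transiently transfected HepG2 were sized and quantified. Exposure lasted 24 hours; activity in either direction was referenced to DMSO.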

A short description of test [9]: ATG_TAL_CIS: Attagene CIS-FACTORIAL HepG2 Assay for human TAL Basal Promoter (AID 2282966).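 Also: background control endpoint measuring basal TAL promoter reporter mRNA not a specific factor.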 The conditions noted are these: HepG2 Attagene cis-factorial TAL promoter reporter; actives raise or lower the signal. The method in brief:
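Background-control endpoint: basal TAL promoter reporter transcripts in transiently transfected HepG2, measured 24 h after dosing. Read-out by RT-PCR with fluorescent primer extension and capillary electrophoresis; gain or loss of signal fitted relative to DMSO.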

Test [10] in a line: ATG_TGFb_CIS: Attagene CIS-FACTORIAL HepG2 Assay for human Transforming Growth Factor (TGF) (AID 2282967). The conditions noted are these: HepG2 Attagene CIS TGFb reporter, mRNA transcription; actives raise or lower the signal. Put shortly: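 Multiplexed cis-reporter HepG2 system, 24 h treatment; mRNA induction read by fluorescence after RT-PCR and CE; DMSO negative control, bidirectional curve fitting.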

Test [11] in a line: ATG_VDRE_CIS: Attagene CIS-FACTORIAL HepG2 Assay for human Vitamin D Receptor Element (VDRE) (AID 2282968). The conditions noted are these: HepG2 VDRE cis-reporter transcription, actives raise or lower the signal. Put shortly:
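Transfected HepG2 reporter cells, chemical treatment 24 h. RNA isolated, cDNA amplified with reporter-specific primers, products analysed by capillary electrophoresis. Endpoint fitted in both directions versus DMSO.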

The target in test [12] is X-box-binding protein 1 (Homo sapiens) (UniProt P17861). As to the kind of experiment: ATG_Xbp1_CIS: Attagene CIS-FACTORIAL HepG2 Assay for human X-box Binding Protein 1 (XBP1) (AID 2282972). The note with it: HepG2 XBP1 cis-element reporter, Attagene multiplex; actives raise or lower the signal. The method in brief: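 Multiplexed cis-reporter readout in transfected HepG2 liver cells. Exposure lasted 24 hours. Activity in either direction was fitted against DMSO as negative control and baseline.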

Test [13] can be described thus: ATG_M_19_TRANS: Attagene TRANS-FACTORIAL HepG2 Assay for M19 Transcription Factor (Internal Marker) (AID 2282974; active = hit-call score of the fitted dose curve at least 0.9, where 1 is the maximum). The conditions noted are these: HepG2 Attagene TRANS-FACTORIAL M19 internal marker reporter. The method in brief:
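HepG2 cells transiently transfected with multiple GAL4-UAS reporter transcription units were exposed to chemicals for 24 h. Reporter mRNA was read by RT-PCR, 6-FAM primer extension, HpaI digestion and capillary electrophoresis; gain of signal fitted relative to DMSO.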

Test [14] is described as follows: ATG_GAL4_TRANS: Attagene TRANS-FACTORIAL HepG2 Assay for GAL4 (Internal Marker) (AID 2282976; active = hit-call score of the fitted dose curve at least 0.9, where 1 is the maximum). The note with it: HepG2 Attagene TRANS GAL4 internal marker reporter. The method in brief: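 In transfected human HepG2 liver cells dosed 24 h, GAL4 reporter mRNA serves as a baseline marker. Detection by RT-PCR with fluorescent capillary electrophoresis, activity fitted upward relative to DMSO.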

For test [15], the target named is Transcription factor Sp1 (Homo sapiens) (UniProt P08047). As to the kind of experiment: ATG_Sp1_CIS: Attagene CIS-FACTORIAL HepG2 Assay for human Specificity Protein 1 (Sp1) (AID 2282961). The conditions noted are these: HepG2 Sp1 cis-reporter transcription, actives raise or lower the signal. Put shortly:
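HepG2 cells transiently transfected with multiple reporter transcription units driven by cis-regulatory elements; Sp1-responsive reporter mRNA measured 24 h after dosing by RT-PCR and capillary electrophoresis fluorescence, fitted bidirectionally against DMSO baseline.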

The nature of test [16]: ATG_PPRE_CIS: Attagene CIS-FACTORIAL HepG2 Assay for human Peroxisome Proliferator-activated Response Element (PPRE) (AID 2282958). The conditions noted are these: HepG2 PPRE cis-element reporter, Attagene transcription factor profiling; actives raise or lower the signal. The method in brief:
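HepG2 cells transiently transfected with multiplexed cis-element reporter units measure endogenous transcription factor activity. After 24 h compound exposure, reporter mRNA is quantified by RT-PCR, 6-FAM labeling, HpaI digestion and capillary electrophoresis; bidirectional fits are made against DMSO baseline.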

Test [17] addresses Steroid hormone receptor ERR1 (Homo sapiens) (UniProt P11474). As to the kind of experiment: ATG_ERRa_TRANS: Attagene TRANS-FACTORIAL HepG2 Assay for human Estrogen-Related Receptor alpha (ERRa) (AID 2282971; active = hit-call score of the fitted dose curve at least 0.9, where 1 is the maximum). The note with it: HepG2 Attagene TRANS reporter, ERRa transactivation. Put shortly: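 Reporter transcripts from ERRa-Gal4 chimera activity measured in transiently transfected human HepG2 cells 24 hours after dosing, using RT-PCR with 6-FAM primer extension, HpaI digestion and capillary electrophoresis; DMSO is baseline.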

Test [18] has as its target Nuclear receptor subfamily 1 group I member 3 (Homo sapiens) (UniProt Q14994). As to the kind of experiment: ATG_CAR_TRANS: Attagene TRANS-FACTORIAL HepG2 Assay for human Constitutive Androstane Receptor (CAR) (AID 2282969; active = hit-call score of the fitted dose curve at least 0.9, where 1 is the maximum;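 also: activators raise reporter mRNA above DMSO so AC50 marks induction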). The conditions noted are these: HepG2 Attagene TRANS-FACTORIAL CAR reporter. Put shortly: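 Steps: transient transfection of HepG2 with multiple GAL4-UAS reporter units; 24 h compound incubation; RNA isolation, RT-PCR, 6-FAM primer extension, HpaI digest; capillary electrophoresis. Gain-of-signal relative to DMSO negative control.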

The target of test [19] is Estrogen receptor (Homo sapiens) (UniProt P03372). As to the kind of experiment: ATG_ERa_TRANS: Attagene TRANS-FACTORIAL HepG2 Assay for human Estrogen Receptor alpha (ERa) (AID 2282970; active = hit-call score of the fitted dose curve at least 0.9, where 1 is the maximum). The conditions noted are these: HepG2 Attagene TRANS ERa GAL4 reporter, mRNA. Put shortly:
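Reporter transcripts were measured 24 h after dosing by RT-PCR with fluorescent primer extension and capillary electrophoresis. The system is transiently transfected HepG2 expressing exogenous NR-Gal4 chimeras driving GAL4-UAS reporters; DMSO is the baseline.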

Usually AC50 stands for the midpoint of the concentration-response curve, whichever way the signal moves.

Records with an inconclusive call do not appear. Active and inactive are the calls of the source. The calls were made as follows, unless noted: active = hit-call score of the fitted dose curve at least 0.9, where 1 is the maximum; inactive = score below 0.9.

Sequence of X-box-binding protein 1 (Homo sapiens) (P17861 whole entry, looked up): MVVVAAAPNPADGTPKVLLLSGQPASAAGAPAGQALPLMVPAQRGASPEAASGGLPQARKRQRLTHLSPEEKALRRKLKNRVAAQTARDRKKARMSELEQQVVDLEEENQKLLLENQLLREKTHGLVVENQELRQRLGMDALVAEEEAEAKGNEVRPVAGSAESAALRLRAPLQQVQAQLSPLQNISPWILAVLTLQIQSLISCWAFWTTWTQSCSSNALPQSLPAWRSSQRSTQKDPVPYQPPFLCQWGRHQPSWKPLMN
Sequence of Paired box protein Pax-6 (Homo sapiens) (P26367 whole entry, looked up): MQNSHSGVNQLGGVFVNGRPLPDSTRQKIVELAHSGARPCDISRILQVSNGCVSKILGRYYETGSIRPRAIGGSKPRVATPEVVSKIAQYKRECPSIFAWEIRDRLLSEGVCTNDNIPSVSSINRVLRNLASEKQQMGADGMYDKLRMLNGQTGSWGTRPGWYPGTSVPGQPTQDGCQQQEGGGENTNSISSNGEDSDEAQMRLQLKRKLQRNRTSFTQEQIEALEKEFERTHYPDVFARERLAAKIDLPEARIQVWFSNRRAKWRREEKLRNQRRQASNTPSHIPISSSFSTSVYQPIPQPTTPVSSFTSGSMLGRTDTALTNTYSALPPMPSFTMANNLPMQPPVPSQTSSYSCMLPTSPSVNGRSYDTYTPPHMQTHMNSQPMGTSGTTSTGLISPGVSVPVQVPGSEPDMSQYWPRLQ
Sequence of Signal transducer and activator of transcription 3 (Homo sapiens) (P40763 whole entry, looked up): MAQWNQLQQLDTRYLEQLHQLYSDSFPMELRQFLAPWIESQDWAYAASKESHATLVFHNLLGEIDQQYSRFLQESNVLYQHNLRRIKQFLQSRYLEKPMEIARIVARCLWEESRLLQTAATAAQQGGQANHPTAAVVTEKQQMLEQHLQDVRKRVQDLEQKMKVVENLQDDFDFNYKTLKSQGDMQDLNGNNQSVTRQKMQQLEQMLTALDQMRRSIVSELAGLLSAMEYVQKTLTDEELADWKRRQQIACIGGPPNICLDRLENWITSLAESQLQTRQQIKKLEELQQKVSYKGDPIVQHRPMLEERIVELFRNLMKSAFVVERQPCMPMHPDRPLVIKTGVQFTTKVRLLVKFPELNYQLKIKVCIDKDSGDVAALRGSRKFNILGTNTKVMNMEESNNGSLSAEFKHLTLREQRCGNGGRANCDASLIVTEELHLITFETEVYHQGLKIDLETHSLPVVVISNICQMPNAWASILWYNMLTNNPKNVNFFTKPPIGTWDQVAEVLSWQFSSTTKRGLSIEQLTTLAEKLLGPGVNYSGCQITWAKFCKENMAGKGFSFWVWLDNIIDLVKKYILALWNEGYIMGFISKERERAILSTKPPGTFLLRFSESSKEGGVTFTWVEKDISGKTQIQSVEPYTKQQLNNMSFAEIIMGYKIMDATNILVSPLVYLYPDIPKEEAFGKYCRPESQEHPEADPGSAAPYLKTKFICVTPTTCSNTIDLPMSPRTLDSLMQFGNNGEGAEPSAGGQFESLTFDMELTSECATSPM
Sequence of Transcription factor Sp1 (Homo sapiens) (P08047 whole entry, looked up): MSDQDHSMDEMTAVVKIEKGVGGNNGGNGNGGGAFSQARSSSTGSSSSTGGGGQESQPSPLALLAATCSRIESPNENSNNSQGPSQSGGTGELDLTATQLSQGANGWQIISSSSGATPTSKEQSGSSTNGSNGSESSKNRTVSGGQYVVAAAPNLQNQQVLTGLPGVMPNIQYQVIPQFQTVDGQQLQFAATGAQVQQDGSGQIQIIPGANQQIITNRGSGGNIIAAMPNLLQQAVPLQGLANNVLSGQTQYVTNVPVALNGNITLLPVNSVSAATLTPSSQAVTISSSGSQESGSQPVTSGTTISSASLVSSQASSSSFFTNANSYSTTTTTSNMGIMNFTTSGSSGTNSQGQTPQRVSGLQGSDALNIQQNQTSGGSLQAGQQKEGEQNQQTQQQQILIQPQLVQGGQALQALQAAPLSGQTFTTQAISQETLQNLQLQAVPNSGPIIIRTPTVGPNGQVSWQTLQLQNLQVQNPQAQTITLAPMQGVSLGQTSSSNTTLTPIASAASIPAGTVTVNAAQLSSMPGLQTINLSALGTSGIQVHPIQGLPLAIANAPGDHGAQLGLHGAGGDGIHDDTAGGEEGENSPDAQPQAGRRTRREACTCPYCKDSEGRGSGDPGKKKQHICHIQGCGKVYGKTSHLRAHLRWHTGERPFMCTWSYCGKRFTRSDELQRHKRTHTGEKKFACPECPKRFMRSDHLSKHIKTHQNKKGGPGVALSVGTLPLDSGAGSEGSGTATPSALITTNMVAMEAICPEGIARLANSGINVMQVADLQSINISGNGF
Sequence of Steroid hormone receptor ERR1 (Homo sapiens) (P11474 whole entry, looked up, the tested form may be a part): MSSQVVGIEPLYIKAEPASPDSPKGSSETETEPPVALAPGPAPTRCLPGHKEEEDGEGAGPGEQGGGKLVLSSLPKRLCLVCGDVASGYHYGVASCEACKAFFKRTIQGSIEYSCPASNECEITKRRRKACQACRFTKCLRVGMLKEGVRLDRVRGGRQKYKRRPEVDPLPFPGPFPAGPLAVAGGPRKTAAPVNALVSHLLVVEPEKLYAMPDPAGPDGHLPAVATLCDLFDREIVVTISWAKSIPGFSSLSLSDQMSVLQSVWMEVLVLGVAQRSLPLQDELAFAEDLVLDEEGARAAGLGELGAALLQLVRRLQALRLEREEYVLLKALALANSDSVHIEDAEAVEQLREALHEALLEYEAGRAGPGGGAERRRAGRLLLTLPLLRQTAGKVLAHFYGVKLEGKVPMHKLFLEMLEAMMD
Sequence of Estrogen receptor (Homo sapiens) (P03372 whole entry, looked up, the tested form may be a part): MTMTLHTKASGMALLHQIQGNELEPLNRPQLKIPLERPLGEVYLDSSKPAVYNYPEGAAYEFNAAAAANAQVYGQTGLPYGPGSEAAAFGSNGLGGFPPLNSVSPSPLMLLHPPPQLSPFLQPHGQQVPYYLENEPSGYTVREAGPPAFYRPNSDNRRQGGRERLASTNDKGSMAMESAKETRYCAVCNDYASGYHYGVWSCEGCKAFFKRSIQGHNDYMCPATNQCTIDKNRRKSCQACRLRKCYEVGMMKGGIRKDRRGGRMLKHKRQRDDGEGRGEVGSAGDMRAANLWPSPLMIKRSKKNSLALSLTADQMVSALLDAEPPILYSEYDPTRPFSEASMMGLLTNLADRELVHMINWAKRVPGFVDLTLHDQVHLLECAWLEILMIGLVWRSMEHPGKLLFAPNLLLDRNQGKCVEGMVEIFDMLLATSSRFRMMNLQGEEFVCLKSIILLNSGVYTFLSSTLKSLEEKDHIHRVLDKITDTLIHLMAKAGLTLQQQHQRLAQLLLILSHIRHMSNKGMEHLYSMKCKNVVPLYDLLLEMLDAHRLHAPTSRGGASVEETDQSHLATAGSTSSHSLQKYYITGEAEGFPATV
Sequence of Nuclear receptor subfamily 1 group I member 3 (Homo sapiens) (Q14994 whole entry, looked up, the tested form may be a part): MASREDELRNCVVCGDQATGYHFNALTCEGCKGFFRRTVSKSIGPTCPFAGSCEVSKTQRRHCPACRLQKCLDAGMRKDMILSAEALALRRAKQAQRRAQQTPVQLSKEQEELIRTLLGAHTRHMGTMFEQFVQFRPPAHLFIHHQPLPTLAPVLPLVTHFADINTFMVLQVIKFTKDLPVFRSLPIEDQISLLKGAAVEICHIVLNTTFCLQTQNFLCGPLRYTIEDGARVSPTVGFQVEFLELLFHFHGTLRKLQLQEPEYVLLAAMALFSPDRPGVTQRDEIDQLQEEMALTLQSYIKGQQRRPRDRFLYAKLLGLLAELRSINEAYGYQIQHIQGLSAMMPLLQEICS

As for `COCCOCCOCCOC`, the result in [1], in test [2], in test [3], in test [4], in [5] and in test [6] was inactive. For the same compound, the call in test [7], in test [8], in test [9], in test [10], in [11] and in [12] was inactive. The result in [13] and in test [14] was inactive.

As for `CCCCCCc1ccc(O)cc1O`, the concentration at half-maximal activity (AC50) was 51.1 µM (active) in [1]; 42 µM (active) in test [3]; 47.8 µM (active) in test [8]; 38.7 µM (active) in test [11]; 55.3 µM (active) in [12]. Also, the compound was called inactive in test [2], in [4], in test [5], in [6], in test [7] and in test [9]. In test [10], the outcome was inactive.

Take `Nc1cccc(N)c1`: the result in [1], in test [2], in test [3], in test [4], in [15] and in test [5] was inactive. Moreover, the outcome in test [6], in [7], in test [8], in test [9], in [10] and in test [11] was inactive. Further, the result in [12] and in [13] was inactive.

Consider `CCCCC(CC)COC(=O)c1ccc(C(=O)OCC(CC)CCCC)cc1` (stereo not given), for which the result in test [1], in test [16], in [3], in test [4], in test [5] and in [6] was inactive. Also, the result in test [7], in test [8], in test [9], in test [10], in test [17] and in test [12] was inactive. The outcome in test [14] was inactive. The AC50 in [2] is 63 µM (active).

Consider `Cc1ccc(S(=O)(=O)O)cc1C`, for which the compound was called inactive in [1], in test [2], in [16], in test [4], in test [15] and in test [5]. Besides, the compound was classed as inactive in [6], in test [7], in test [8], in [9], in [10] and in [11]. The result in test [18], in test [19], in test [12] and in [13] was inactive.
